# FBA Mtb inh – Mtb fructose-bisphosphate aldolase inhibition; inhibition, % at 1 µM; purified M. tuberculosis FBA, fluorescence read-out; AID 588726; actives 2.3% (n = 360,000); in the data active = inhibition above about 27%
# Target sequence (P9WQA3 whole entry, looked up): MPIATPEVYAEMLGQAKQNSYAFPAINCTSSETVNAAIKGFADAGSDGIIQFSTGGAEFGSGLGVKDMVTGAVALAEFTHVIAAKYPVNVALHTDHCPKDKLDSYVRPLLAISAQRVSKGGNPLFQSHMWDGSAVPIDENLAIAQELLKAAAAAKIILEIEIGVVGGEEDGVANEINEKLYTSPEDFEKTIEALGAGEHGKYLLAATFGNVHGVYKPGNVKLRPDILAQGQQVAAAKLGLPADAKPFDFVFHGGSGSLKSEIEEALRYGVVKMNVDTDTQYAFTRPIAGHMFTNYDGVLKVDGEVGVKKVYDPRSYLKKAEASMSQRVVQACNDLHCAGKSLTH
# PrPC surface inh – cell surface PrPC inhibition, primary TR-FRET screen; P04156; TR-FRET read-out; inhibition, % at 13.8 µM; actives 0.43% (n = 370,000); AID 720596; in the data active = inhibition above about 24%
# GDH-TPI counter-1 – counter-screen for M. tuberculosis FBA inhibitors: GDH-TPI coupled enzymes. GDH-TPI coupled enzyme counterscreen, NADH absorbance. inhibition, % at 4.8 µM. actives 1.2% (n = 360,000). AID 588335; in the data active = inhibition above about 30%
# Y pestis TopoI – inhibitors of Yersinia pestis topoisomerase I. Y. pestis Topo-I cleavage product accumulation, plate reader. activity, % at 10 µM. actives 0.064% (n = 360,000). AID 504884; in the data active = activity above about 50%, passing the limit was not always enough
# TcdB GH inh – TcdB glycohydrolase inhibition. inhibition, % at 9.99 µM. actives 0.24% (n = 350,000). P18177. TcdB glycohydrolase enzymatic assay, plate reader
# Mtb FBA confirm – confirmation of M. tuberculosis fructose-bisphosphate aldolase inhibitors | shares compounds with FBA Mtb inh | purified M. tuberculosis FBA, fluorescence read-out | inhibition, % at 1 µM | actives 78% (n = 5,600) | AID 651616; in the data active = inhibition above about 27%
# GDH-TPI counter-2 – GDH-TPI inhibition counter-screen for FBA inhibitors; inhibition, % at 1 µM; GDH-TPI coupled enzyme counterscreen, fluorescence; actives 81% (n = 5,600); shares compounds with FBA Mtb inh; AID 652141
# GDH-TPI dose – counter-screen for M. tuberculosis FBA inhibitors: GDH-TPI dose response; actives 79% (n = 170); IC50, µM; shares compounds with FBA Mtb inh; GDH-TPI coupled enzyme assay, fluorescence, artifact counterscreen; call rule not given here
# Numbers stand for hits; - = inactive; . = not tested or not shown; + = active, no number. Most compounds without a hit are left out; they make up all but 3.2% or so of the library. Cut-off read from the data, not from the text of the source, unless noted: active = inhibition above about 10%; inactive = the rest.
SMILES,FBA Mtb inh,PrPC surface inh,GDH-TPI counter-1,Y pestis TopoI,TcdB GH inh,Mtb FBA confirm,GDH-TPI counter-2,others
O=C(CSc1ccc2ccccc2n1)c1ccc2c(c1)OCO2,-,-,-,-,.,.,.,
COc1ccc(C2=NN(c3ccccc3)C(c3cn(CCC(=O)O)nc3-c3ccccc3)C2)cc1 (configuration not stated),107.8,-,-,-,-,-,19.0,
CCCC(=O)Nc1ccc2c(c1)C(=O)N(C)C[C@H](OC)[C@@H](C)CN(Cc1ccccn1)[C@@H](C)CO2,.,.,.,.,-,.,.,
COc1ccccc1-c1oc2ccccc2c1C#CC(C)(C)O,54.6,-,-,-,-,+,+,
CNC[C@H]1Oc2ccc(NC(=O)Nc3ccccc3)cc2C(=O)N([C@@H](C)CO)C[C@H]1C,.,.,.,.,-,.,.,
Cc1cc(OCC(=O)NCCCN2CCOCC2)c2c(C)cc(=O)oc2c1,61,-,-,-,-,138,142,
CCOc1ccc(-c2cc(C(=O)N3CCCC3)c3ccccc3n2)cc1,91,.,-,-,.,152,131,
O=C(NCCCSc1ccccc1)c1cc(Cl)ccc1O,36,-,-,-,-,68,48,
COc1ccc(-c2cc(C(=O)NCCCN3CCOCC3)c3cc(C(C)C)ccc3n2)cc1,70.2,-,-,-,-,+,140.8,
CCOc1ccc2oc(-c3ccccc3)c(C(=O)N3CCN(CCO)CC3)c2c1,42,-,-,-,.,93,90,
CCS(=O)(=O)Nc1ccc(C2=NN(S(=O)(=O)CC)C(c3cccs3)C2)cc1 (configuration not stated),49,-,-,-,-,147,130,
Oc1ccc(-c2nc3ccccc3s2)c(O)c1,37,-,-,-,-,106,84,
C=CCS(=O)(=O)N1CCCC(N2CCN(c3ccccc3OC)CC2)C1 (configuration not stated),-,-,-,-,-,.,.,
CSc1ccc(/C=N/Nc2cccc(C(=O)O)c2)cc1,-,.,-,-,.,.,.,
Cc1ccc2[nH]c(=O)c3cc(C(=O)N(CCCOC(C)C)Cc4ccco4)sc3c2c1,28,-,-,-,-,-,11,
COP(=O)(OC)c1nc(-c2ccccc2)oc1N1CCOCC1,89,-,-,-,.,83,56,
Nc1nc(N2CCOCC2)nc2ccccc12,75,-,-,-,.,-,-,
COc1ccc(OC)c(/C=C/C(=O)Nc2cccc(S(=O)(=O)N3CCCC3)c2)c1,30,-,-,-,-,49,43,
c1csc(-c2nc3ccccc3s2)c1,39,-,-,-,-,-,-,
COCCCNC(=S)NCCCNc1nc2cc(C)cc(C)c2cc1C#N,47,-,-,-,-,-,-,
Cn1c2ccccc2c(=O)c2cc(C#CC3(O)CCCCC3)ccc21,93,-,-,-,-,-,-,
O=C(C1CC1)N1CC2(C1)[C@@H](c1ccccc1)[C@@H](CO)N2Cc1ccc(Cl)cc1,.,.,.,.,-,.,.,
Cc1ccc(NC(=O)CN(C)CC(=O)Nc2ccccc2C(=O)Nc2ccccc2)cc1,73,-,-,-,-,-,-,
O=C(O)c1ccc2nc(-c3ccccc3)sc2c1,-,-,-,-,.,.,.,
O=C(COc1ccc2c(c1)C(=O)CC1(CCCCC1)O2)NCc1ccccn1,38,-,-,-,.,82,58,
SMILES,FBA Mtb inh,PrPC surface inh,GDH-TPI counter-1,Y pestis TopoI,TcdB GH inh,Mtb FBA confirm,GDH-TPI counter-2,others
COc1ccc(-c2cc(-c3ccccc3)nc(N3CCCC3)n2)cc1OC,-,-,-,-,-,.,.,
Cc1cc(C)c2cc(C#N)c(NCCNC(=S)NCCCN3CCOCC3)nc2c1,-,-,-,-,-,.,.,
CCNC(=S)N(Cc1ccco1)Cc1cc2cc3c(cc2[nH]c1=O)OCCO3,-,-,-,-,.,.,.,
CC(C)NC(=O)Nc1ccc2c(c1)C(=O)N([C@@H](C)CO)C[C@H](C)[C@@H](CN(C)Cc1ccncc1)O2,.,.,.,.,-,.,.,
CC(C)N=C(NC#N)SCc1ccccc1F,-,-,-,-,-,.,.,
O=C(COc1ccc2c3c(c(=O)oc2c1)CCCC3)NCCCN1CCOCC1,29,-,-,-,-,89,64,
COc1ccccc1-c1ccc2n(c1=O)C[C@@H]1[C@@H](CO)[C@H](C(=O)N(C)C)N(CC3CCOCC3)[C@H]21,.,.,.,.,-,.,.,
Cc1cccc(NC(=O)Nc2cccc3ccccc23)c1,-,-,-,-,-,.,.,
NC(=O)COc1ccc2oc(-c3ccccc3)cc(=O)c2c1,77,-,-,-,-,-,-,
CCCC(=O)Nc1ccc2c(c1)nc1n2CCN(CCOC)C1,33,-,-,-,-,+,179,
COC(=O)N/N=C/c1ccc(-c2cc(Cl)ccc2Cl)o1,-,-,-,-,.,.,.,
CCCCCCSc1cc(-c2nc3cc(C)ccn3c2NCCCC)ccc1OC,-,-,-,-,-,.,.,
Cc1ccc(S(=O)(=O)N[C@H]2CC[C@H](CCn3cc(C4CCCC4)nn3)O[C@@H]2CO)cc1,.,.,.,.,-,.,.,
O=C(O)CCc1nn2cc(-c3ccccc3)nc2[nH]c1=O,44.9,-,-,-,.,113.5,92.0,
O=S(=O)(Cc1ccccc1)N1CCN(C2Cc3ccccc3C2)CC1,29,-,-,-,.,+,+,
Cc1cc(/C=C2/C(=O)NN(c3ccccc3)C2=O)c(C)n1-c1ccc(O)cc1,-,-,-,-,-,.,.,
Brc1ccc(/C=N/Nc2nc3ccccc3o2)cc1,-,-,-,-,-,.,.,
COCCCNC(=O)CCc1c(C)nc2c(c(C)nn2-c2ccc(C)cc2)c1C,56.3,-,-,-,-,71.5,77.1,
CC(=O)Oc1ccc(-c2cc3c(OC(C)=O)cc(OC(C)=O)cc3oc2=O)cc1,91.7,-,-,-,-,170.9,194.6,
COc1ccc(-c2cn3cc(C(=O)NN)ccc3n2)cc1,42,-,-,-,-,89,78,
